Results with a measured potency or affinity are listed apart. Inconclusive results are not listed.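 The calls were made as follows: active = fitted half-maximal concentration no higher than twice the top tested dose, in every repeat run; inconclusive = repeat runs disagree, poor fit, or flat partial inhibition; inactive = the rest.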
biological target: Endoplasmic reticulum aminopeptidase 1 (Homo sapiens) (UniProt Q9NZ08); test: inhibition of human ERAP1 enzyme activity – biochemical, cherry-pick, set 2, plate reader, dose response (AID 743314); settings: Recombinant ERAP1, Leu-AMC fluorescence, 60 min; series mostly up to 11 µM; activity change, negative = inhibition: at the top concentration;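 also: 0% = neutral control wells and -100% = L-leucinethiol positive control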
Sequence (Q9NZ08 whole entry, looked up): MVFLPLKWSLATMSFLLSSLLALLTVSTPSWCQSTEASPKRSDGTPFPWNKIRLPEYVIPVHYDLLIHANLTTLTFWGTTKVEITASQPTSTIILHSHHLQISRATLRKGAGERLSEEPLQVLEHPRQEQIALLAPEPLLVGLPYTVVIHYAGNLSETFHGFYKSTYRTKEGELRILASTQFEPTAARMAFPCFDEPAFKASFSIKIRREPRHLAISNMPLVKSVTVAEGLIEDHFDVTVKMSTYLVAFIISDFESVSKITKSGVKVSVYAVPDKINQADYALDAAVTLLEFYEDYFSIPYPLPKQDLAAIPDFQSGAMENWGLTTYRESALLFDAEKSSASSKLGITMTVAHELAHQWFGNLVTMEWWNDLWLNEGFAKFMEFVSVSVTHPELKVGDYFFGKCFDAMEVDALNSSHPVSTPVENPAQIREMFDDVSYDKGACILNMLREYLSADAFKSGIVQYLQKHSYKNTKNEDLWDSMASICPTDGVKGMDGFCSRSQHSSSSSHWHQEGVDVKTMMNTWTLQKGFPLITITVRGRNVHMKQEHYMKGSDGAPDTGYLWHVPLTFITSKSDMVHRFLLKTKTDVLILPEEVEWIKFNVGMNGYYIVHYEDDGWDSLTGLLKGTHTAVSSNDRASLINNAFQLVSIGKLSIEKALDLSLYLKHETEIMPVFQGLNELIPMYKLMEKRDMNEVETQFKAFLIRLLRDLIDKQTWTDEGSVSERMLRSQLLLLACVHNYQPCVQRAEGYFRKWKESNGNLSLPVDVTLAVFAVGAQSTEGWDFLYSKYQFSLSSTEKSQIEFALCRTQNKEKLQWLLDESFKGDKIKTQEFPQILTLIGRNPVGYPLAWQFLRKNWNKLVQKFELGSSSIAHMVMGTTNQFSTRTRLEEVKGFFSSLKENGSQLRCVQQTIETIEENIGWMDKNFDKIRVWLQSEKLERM

Activity change, negative = inhibition, inactive:
CCC(C)N(C(=O)COC(=O)c1nc2nc(C)cc(C)n2n1)C1CCS(=O)(=O)C1 (centres undefined) 10.6%
O=C(NCc1ccccc1Cl)c1cc(=O)[nH]c2ccccc12 -10.3%
C[C@@H]1CN([C@@H](C)CO)C(=O)c2cc(NS(=O)(=O)c3ccc(Cl)cc3)ccc2O[C@@H](C)CCCCO[C@H]1CN(C)C 37.5% [at 5.6 µM]
CCC(=O)N1[C@@H](CO)[C@@H](c2ccccc2)C12CN(Cc1cccnc1)C2 43%
CCN(C(=O)COC(=O)c1cnc(C)cn1)C1CCS(=O)(=O)C1 (centres undefined) -8.22%
COc1ccc(CNCc2c(O)c(Cl)cc3c(C)c(C)c(=O)oc23)c(OC)c1 83.8% [at 5.6 µM]
CN(Cc1ccccc1)C(=O)c1ncn(C)c1C(=O)N(C)Cc1ccccc1 -14.8%
O=C(O)[C@@H]1[C@@H](CO)[C@@H]2Cn3c(ccc(/C=C/c4ccccc4)c3=O)[C@@H]2N1Cc1ccc2c(c1)OCO2 3.6%
Cc1ccc(S(=O)(=O)N(C)C[C@@H]2Oc3ccc(NC(=O)c4ccncc4)cc3C(=O)N([C@H](C)CO)C[C@H]2C)cc1 22.3% [at 10 µM]
Cc1noc(C)c1NC(=O)N(C)C[C@H]1Oc2c(NC(=O)Nc3ccc(F)cc3)cccc2C(=O)N([C@@H](C)CO)C[C@H]1C 37.4%
CC(=O)N1CC[C@@H]2[C@H]1c1cc(-c3ccc(C#N)cc3)ccc1N(C)[C@H]2CO -3.73%
Cc1ccc(SC(C)C(=O)NCc2ccncc2)cc1 (centres undefined) 3.37%
CCn1cnc2c1c(=O)n(CC(=O)NCC(F)(F)F)c(=O)n2Cc1ccccc1 -0.513%
CC(=O)Oc1ccc(-c2cc3c(OC(C)=O)cc(OC(C)=O)cc3oc2=O)cc1 13.7% [at 2.6 µM]

— PubChem BioAssay AID743314 (Broad Institute, 2014)
